# Assay results from ChEMBL document CHEMBL3988442, “University of Dundee, Small-Polar-MMV Screening Library” (2021).
# Screen size: about 69,000 compounds; about 950 (1.4%) showed an effect of 50% or more. Shown is part of a subset that was picked to be rich in strong results.
# System: Mycobacterium tuberculosis
# Test: Cornell M. t heat shock assay; note: in the data most compounds retested in dose-response had high values
# Assay type: functional, organism-based
# Set-up: dose or concentration left out as unconfirmed
row,SMILES,Percent Effect [%]
1,C=Cc1ccc(CN2C(=O)C3(CCNCC3)Nc3ccccc32)cc1,97.35
2,Cl.NC(=O)COc1ccc(CNCc2cc(F)cc(F)c2)cc1,-21.98
3,CC(=O)N1CCO[C@@H]2CN(S(=O)(=O)c3cccnc3)C[C@@H]2C1.O=C(O)C(F)(F)F,22.17
4,Fc1cccc(CN2C[C@@H]3CN(Cc4ccccn4)C[C@@H]3C2)c1.O=C(O)C(F)(F)F.O=C(O)C(F)(F)F,35.12
5,CCC(N)C(=O)N1CCC(OCc2ccc(Cl)c(Cl)c2)CC1.Cl (configuration not stated),20.26
6,Cc1cccc(CC(=O)N2CCN(c3nccn3C)CC2)c1.Cl,-13.18
7,COc1ccc(CNC(Cc2cccs2)c2nc(C)c(C)s2)cc1OC.Cl (configuration not stated),-4.28
8,O=c1[nH]c(-c2ccccc2)nc2c1CCN(S(=O)(=O)N1CCCC1)C2,5.135
9,O=C(O)c1cccc(CN2CCCC(c3ccn[nH]3)C2)c1 (configuration not stated),-8.776
10,CCNc1ncc(CN(CCN(C)C)Cc2ccc(C)s2)cn1,2.161
11,CN(C)C(c1ccccn1)[C@H]1CC[C@H](CNC(=O)CC2CCCC2)CC1 (some centres not stated),-9.462
12,CN(C)c1ncnc2c1CCN(CC1CCOC1)CC2.O=C(O)C(F)(F)F (configuration not stated),-1.073
13,Cl.Cl.c1cncc(OC[C@@H]2CCC[C@@]23CNCCO3)c1,-0.8406
14,Cc1nc(C)n(CC2CCCN2Cc2nc(C)c3ccccc3n2)n1 (configuration not stated),-0.1749
15,Nc1cc(N2CCCC(COc3ccc(F)cc3)C2)ncn1 (configuration not stated),-15.24
16,CC(C)c1cc(N(C)Cc2cc(C3CC3)on2)n2nccc2n1,41.46
17,O=C(O)C(F)(F)F.O=C1NCCN(CC2CC2)C12CCN(Cc1ccccc1)CC2,-29.41
18,O=C(Cc1ccsc1)N1C[C@@H]2CN(Cc3ccoc3)CCO[C@@H]2C1.O=C(O)C(F)(F)F,-1.836
19,CNc1cncc(C2CCCN2Cc2cccc(C)n2)n1 (configuration not stated),0.9246
20,COc1cc2c(cc1CNC(Cc1cccs1)c1nccs1)OCCO2.Cl (configuration not stated),2.723
21,Cc1ccc(CN2CCO[C@H]3[C@H](OCc4cccnc4)CC[C@@H]32)o1.O=C(O)C(F)(F)F.O=C(O)C(F)(F)F,17.99
22,Cc1cnc(CN(C)C2CCN(Cc3nc4ccccc4o3)C2)o1 (configuration not stated),-16.63
23,NC(=O)NC(=O)CN1CCN(CC2CC2)c2ccccc21,61.15
24,O=C(NCC1CC1)C12CC(CN1Cc1nccs1)C2,54.2
25,Cn1cccc1C(=O)N1CCC2(CCN2c2ncccn2)C1.O=C(O)C(F)(F)F (configuration not stated),8.832
26,Cc1noc(C)c1CN1CCO[C@H]2CN(Cc3ccc(F)cc3)C[C@H]21.O=C(O)C(F)(F)F.O=C(O)C(F)(F)F,-6.13

row,SMILES,Percent Effect [%]
1,CN(C)C(=O)CN1CCOCC2(C1)CN(c1ncccn1)CCO2.O=C(O)C(F)(F)F (configuration not stated),-21.69
2,c1cnn(CC2CN(Cc3nc(-c4ccsc4)no3)CCO2)c1 (configuration not stated),-8.346
3,CCOc1ccccc1OCCN(C)Cc1nccn1C,-26.9
4,O=C1CCCC2=C1C(c1ccccc1Cl)Nc1nonc1N2 (configuration not stated),3.129
5,Cc1cc2n(n1)CC(CNC1CCN(Cc3ccncc3)CC1)CN2 (configuration not stated),-16.93
6,O[C@@H]1CN(c2nc3ccccc3s2)CC[C@H]1c1ccc2c(c1)OCO2,-12.43
7,NC(=O)CN1CCCC1c1csc(Nc2cnccn2)n1 (configuration not stated),58.45
8,Cc1nc(C2CN(Cc3scnc3C)CCO2)cc(N(C)C)n1 (configuration not stated),-20.95
9,Cn1ncc2c1NC(=O)CC2c1cc(Cl)ccc1F (configuration not stated),-20.48
10,CCNc1ccnc(CN2CCCC2C(=O)Nc2nccs2)c1 (configuration not stated),13.04
11,O=c1[nH]nc(CNCc2ccc(OC34CCCN(CC3)C4)cc2)[nH]1 (configuration not stated),-6.374
12,c1ccc(-c2nc(CN3CCn4c(nnc4C4CC4)C3)cs2)cc1,10.73
13,COc1cc(C(=O)Nc2c(C)noc2C)ccc1C,-2.052
14,CC(C)c1nnc2n1CC(CNCc1ccsc1)CC2 (configuration not stated),-8.8
15,Clc1ccc(C2(CNC3=NCCN3)CC2)cc1.I,-24.96
16,Cc1cnccc1CN1CC[C@H](Oc2cccc(F)c2)[C@@](C)(O)C1,101.8
17,O=C(O)C(F)(F)F.O=S(=O)(c1cccs1)N1CCCC2(COCCN(c3cccnc3)C2)C1 (configuration not stated),1.74
18,CCc1nc(CN2CCCN(C(=O)c3cn[nH]c3CC)CC2)cs1,52.06
19,CS(=O)(=O)N1CCC2(CC1)CC(NCc1ccco1)c1ccccc12.O=C(O)C(F)(F)F (configuration not stated),55
20,CCOC(=O)C(C)Nc1cccc(COCc2ccco2)c1 (configuration not stated),104.6
21,Cc1nc(CN2CCc3ncnc(-c4ccc(F)cc4)c3CC2)cs1.O=C(O)C(F)(F)F,-9.802
22,CSc1ccc(CNC(c2ccccc2F)c2nccn2C)cc1.Cl (configuration not stated),112.7
23,C=C/C=c1\c(=C/C)oc2c(NCc3ccccc3)nc(C)nc12,104.3
24,O=C(NCCNc1ncccn1)Nc1cc(C(F)(F)F)c[nH]c1=O,-2.019
25,COc1ccc(OC)c(C2CCN(c3ccc4cc[nH]c4n3)C2)c1 (configuration not stated),103.8
26,O=C(NCc1ccc(F)cc1)C1CCCN(c2ccc3nncn3n2)C1 (configuration not stated),-16.16

row,SMILES,Percent Effect [%]
1,C[C@@H]1CN(C2CCN(Cc3nn(C)c4cccc(Cl)c34)CC2)C[C@H](C)O1,-2.477
2,O=C(O)C(F)(F)F.O=C(c1cscn1)N1CC[C@@H]2[C@@H]1CCN2C1CCOC1 (some centres not stated),5.753
3,Cc1nc(CN(C)C2CCN(CCCc3ccccc3)C2)no1 (configuration not stated),-13.87
4,Cn1ccnc1-c1nc(NC2CCCC2)ncc1-c1cccc(F)c1,85.28
5,Cc1cccnc1N1CC2(CCN(Cc3cccnc3)C2)C1.O=C(O)C(F)(F)F.O=C(O)C(F)(F)F.O=C(O)C(F)(F)F,-27.63
6,Cc1ccccc1C1CCCN1Cc1nc2c(cnn2C)c(=O)[nH]1 (configuration not stated),-11.52
7,O=C1NCC2(CCCN(C(=O)Cn3nc4ccccc4n3)CC2)O1 (configuration not stated),102.6
8,CS(=O)(=O)Cc1ccccc1NCc1cc(Cl)ccc1Cl,-12.17
9,CCc1ccc(C(=O)N2CCN(CC(C)O)CC2)o1 (configuration not stated),14.22
10,Cc1ccoc1C(=O)N1C[C@H](OCc2cccnc2)[C@H]2OCCC[C@H]21.O=C(O)C(F)(F)F,-24.06
11,O=C(c1ccccn1)N1CCCN(Cc2nnc(C3CC3)o2)CC1,27.04
12,Cn1ccnc1CN1CCC2(CC(=O)N(c3cncnc3)C2)C1.O=C(O)C(F)(F)F (configuration not stated),8.638
13,C=C1C(C)(C)[C@H]2CC[C@]1(C(=O)N1CCC(n3cc(CCO)nn3)CC1)C2,-7.185
14,CCc1c(C)nc(-n2nc(C3CC3)cc2NC(C)=O)[nH]c1=O,-4.817
15,CS(=O)(=O)NCc1cnc2n1CCN(Cc1ccccn1)CC2.O=C(O)C(F)(F)F,-38.1
16,Cc1cccc(CN2CC[C@H]3[C@@H]2CC(=O)N3CC2CC2)n1.O=C(O)C(F)(F)F,-9.975
17,CCN(C)C(=O)c1cnc(-c2noc3cc(N4CCCCC4)ccc23)s1,85.74
18,Cc1nc(CN2C(=O)COC3(CCN(Cc4ccsc4)CC3)C2C)cs1.O=C(O)C(F)(F)F (configuration not stated),-25.28
19,COc1cccc2[nH]c(C(=O)N3CCNCC3C(N)=O)cc12.Cl (configuration not stated),-10.67
20,CS(=O)(=O)NCC1CCCCN1Cc1ccccc1C#N (configuration not stated),-5.634
21,CCCc1nc(NCCOC)c2c(n1)c(C)nn2CC,-17.61
22,CN(C)c1ccc(CN(CCCn2ccnc2)Cc2c[nH]cn2)cc1.O=C(O)CC(O)(CC(=O)O)C(=O)O,16.53
23,O=C(Cc1ccccc1)N1CCCC2(COCCN(CC3CC3)C2)C1.O=C(O)C(F)(F)F (configuration not stated),-3.666
24,c1ccc(-c2nc3c(c(NCCCn4cncn4)n2)CCNCC3)nc1,8.8
25,CCc1ccccc1-n1cc(O)c(C(=O)N2CCCCC2)n1,56
26,Cc1cn2c(n1)C(CNCC1=Cc3cc(Cl)ccc3OC1)CCC2 (configuration not stated),99

row,SMILES,Percent Effect [%]
1,O=C(Cc1ccsc1)N1C[C@@H]2OCCN(CC3CCCO3)[C@@H]2C1.O=C(O)C(F)(F)F (some centres not stated),-30.31
2,Cc1cc(N2CCCC(c3nccnc3N(C)C)C2)ncn1 (configuration not stated),-16.62
3,O=C(O)C(F)(F)F.O=C(c1ncccn1)N1CCC[C@]2(C[C@@H](Oc3ncccc3F)CO2)C1,-26.7
4,O=C(NCc1ccccn1)[C@H]1COC[C@H]2CN(C3CCCC3)C[C@H]21.O=C(O)C(F)(F)F.O=C(O)C(F)(F)F,-26.6
5,Cc1c(Cl)c(CN2CCCC2Cn2cncn2)nc2ccccc12 (configuration not stated),54.06
6,Cc1cc(C)n(-c2cncc(NCCC(=O)NC(C)C)n2)n1,-1.343
7,O=C1c2cnc(N3CCOCC3)nc2CN1C1CCS(=O)(=O)C1 (configuration not stated),3.438
8,Cc1ccc(S(=O)(=O)N2CCN(CCCn3ccnc3)CC2)cc1,15.57
9,Cc1ccc(CN2C[C@@H]3CCN(Cc4cccnc4)C(=O)[C@H]3C2)s1.O=C(O)C(F)(F)F.O=C(O)C(F)(F)F,-19.89
10,CCCC(CNc1cc(C(C)C)nc2ccnn12)N(C)C (configuration not stated),105.9
11,Cc1cccc2c1OCCCC2NCc1nnc2n1CCCCC2 (configuration not stated),-4.885
12,Cc1ccc(C2(O)CCN(Cc3nc(C)n4ccccc34)CC2)nc1,43.96
13,Cn1ccnc1CNc1c(F)cccc1-n1cccn1,55.71
14,COCc1ccccc1CNc1nnc(C)c(C)c1C#N,28.24
15,Fc1ccc(F)c(CN2CCC(c3cnccn3)CC2)c1,-4.596
16,CN1[C@H](CN2CCCC2)C[C@@H]2CN(C(=O)Cc3ccsc3)CC[C@@H]21.O=C(O)C(F)(F)F.O=C(O)C(F)(F)F,-7.166
17,O=S(=O)(c1ccccc1)N1C(CN2CCOCC2)[C@]2(O)CC[C@H]1CC2 (some centres not stated),-28.69
18,CC(C)COC(=O)N1CC(=O)N(CCc2ccccc2)CC(O)C1 (configuration not stated),34.47
19,C[C@@H]1CN(Cc2cc(C3CCCCC3)no2)CC[C@@]1(O)C1CC1,-30.44
20,CNC(=O)CCCNc1cc(C)nc2cc(C)nn12,-5.305
21,CN(C)CCNCCC(Cc1ccccc1)C1CCOC(C)(C)C1.O=C(O)C(=O)O (configuration not stated),-22.2
22,Cc1noc(COCC(=O)Nc2ccc(Br)c(C)n2)n1,3.251
23,Cc1cnn(CC2CCCN2Cc2nc(N)c3ccccc3n2)c1 (configuration not stated),64.38
24,CCN(C)S(=O)(=O)N1CCCC(c2nc(-c3ccccc3)c[nH]2)C1 (configuration not stated),14.48
